High-throughput results (PubChem BioAssay)
Most compounds without a hit are left out; they make up all but 11% or so of the library.
VACV mCherry inh: qHTS for Stage-Specific Inhibitors of Vaccinia Orthopoxvirus: mCherry Reporter Primary qHTS. Vaccinia virus mCherry reporter infection, fluorescence. Potency, µM (titrated, usually from 36.5 µM), for the others: at the highest dose activity change, negative = inhibition, usual class: inhibitors. actives 0.63% (n = 310,000). AID 720579, 2013; calls by dose curve; tested in A549 cells; further: on the % scale 0 is the no-effect control and ±100 the full control effect; nearly all actives have a fitted effect of over 35% in size
NS1 function inh: qHTS Assay for Inhibitors of Influenza NS1 Protein Function | Potency, µM (highest dose often 46.1 µM), without a hit: top-dose activity, positive = more growth | actives 0.4% (n = 270,000) | AID 2326, 2010; calls by dose curve; further: actives are rising curves; nearly all actives have a fitted effect of over 50% in size
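A cell-based growth assay was used: compounds that relieve NS1-induced slow growth of budding yeast raise OD600. Assay medium was yeast nitrogen base with ammonium sulphate and -URA supplement, pH 6.0, with 2% galactose.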
Pf growth 48h: Primary qHTS for delayed death inhibitors of the malarial parasite plastid, 48 hour incubation; P. falciparum luciferase growth in erythrocytes, 48 h; Potency, µM (highest dose often 28.7 µM), inactives show top-dose activity change, negative = inhibition, actives largely listed as inhibitors; actives 5.9% (n = 310,000); further: on the % scale 0 is the no-effect control and ±100 the full control effect
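Read-out is firefly luciferase luminescence from an integrated reporter in P. falciparum, so falling signal marks reduced parasite growth. Infected erythrocytes were at 2% hematocrit and 0.1% parasitemia (final) in Albumax-supplemented RPMI 1640.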
Pf growth 96h: Primary qHTS for delayed death inhibitors of the malarial parasite plastid, 96 hour incubation. actives 6.9% (n = 320,000). P. falciparum luciferase reporter growth, 96 h. Potency, µM (top dose mostly 28.7 µM), inactives show top-dose activity change, negative = inhibition, hits mostly inhibitors. AID 504834, 2011; further: on the % scale 0 is the no-effect control and ±100 the full control effect
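Parasite growth measured via integrated firefly luciferase reporter in P. falciparum. Infected erythrocytes at 2% hematocrit, 0.05% parasitemia final were treated 96 hours at 37 C under 5% CO2, and luminescence was read.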
HCV inh: qHTS Assay for Inhibitors of Hepatitis C Virus (HCV); Potency, µM (series often up to 41.8 µM), without a hit: at the highest dose activity change, negative = inhibition, actives largely listed as inhibitors; actives 3.4% (n = 340,000); Huh7.5.1 HCVcc-Cre infection, luciferase reporter, 44 h; further: on the % scale 0 is the no-effect control and ±100 the full control effect
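Antiviral activity was scored by luciferase reporter output from cells infected with HCVcc-Cre (~0.5 moi) in presence of compound, 44 h infection period, cells seeded 1,000/well 4 h prior.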
VACV Venus inh: qHTS for Stage-Specific Inhibitors of Vaccinia Orthopoxvirus: Venus Reporter Primary qHTS; Vaccinia virus Venus reporter expression, fluorescence; Potency, µM (highest dose often 36.5 µM), for inactives: top-dose activity change, negative = inhibition, actives largely listed as inhibitors; actives 0.46% (n = 330,000); AID 720580, 2013; calls by dose curve; tested in A549 cells; further: on the % scale 0 is the no-effect control and ±100 the full control effect; nearly all actives have a fitted effect of over 30% in size
* = called active by the depositor; i = inactive; ? = inconclusive; . = no result given; [ ] = dose if it differs, or a comment. Unless noted, the call rests on the fitted dose curve; in most records, active means well fitted inhibition curve with a large enough effect; inconclusive means small, poorly fitted or top-dose-only effect, or another doubt; inactive means no such curve, though single readings can be large or run the other way. Potency means the concentration at half of the fitted maximal effect.

SMILES | VACV mCherry inh | NS1 function inh | Pf growth 48h | Pf growth 96h | HCV inh | VACV Venus inh
COc1cc(-c2nc3ccc(C)cn3c2NCc2ccccc2)ccc1-c1cccc(Cl)c1 | ? | . | . | . | ? | -21%
CC1(C)CC2CC(C)(CN2S(=O)(=O)c2ccc(C(=O)Nc3ccc(S(=O)(=O)N4CCOCC4)cc3)cc2)C1 (configuration not stated) | i | 5% | 10µM* | ? | ? | -15%
O=C(Oc1c(Cl)cc(Cl)c2cccnc12)N1CCOCC1 | . | -7% | -14% | -4% | 0% | .
COC(=O)[C@@]12C[C@@H](CC(=O)NCC34CC5CC(CC(C5)C3)C4)C(=O)N(Cc3ccccc3)C1=CCC(C)(C)C2 | -12% | . | . | . | . | -25%
Cc1ccc(SC(C)C(=O)NC2CC2)cc1 (configuration not stated) | . | 8% | 10µM* | 10µM* | -4% | .
CCOC(=O)c1c(C)[nH]c(C(=O)OCC(=O)NCc2ccc(OC)c(OC)c2)c1C | -12% | . | ? | ? | 10µM* | -27%
C=CCN=C1NN=C(c2ccc3c(c2)OCCO3)CS1 | ? | . | 44% | 8% | -18% | -16%
O=C(COC(=O)c1cc([N+](=O)[O-])ccc1N1CCOCC1)Nc1ccc(Cl)cn1 | ? | -27% | -13% | ? | ? | 28µM*
CCOC(=O)C1=CNS(=O)(=O)NC1c1ccc(Br)cc1F (configuration not stated) | i | . | . | . | -6% | -6%
Nc1nc(F)nc2c1ncn2[C@@H]1O[C@H](CO)[C@@H](O)[C@@H]1O | 3.2µM* | -2% | 2% | -30% | 3% | 7.1µM*
CN(Cc1ccccc1N1CCCC1)C(=O)c1cc2cc(Cl)ccc2o1 | . | . | ? | ? | 11µM* | .
O=C(NCCCN1CCC(Cc2ccccc2)CC1)c1ccc(CS(=O)c2ccccc2Cl)o1 (configuration not stated) | -4% | . | . | . | . | -16%
COC(=O)c1ccc(NC(=O)c2ccccc2OCC(=O)Nc2ccc(Br)cc2)cc1 | -27% | . | . | . | . | ?
CC(C)(CN1CCN(Cc2ccccc2)CC1)NS(=O)(=O)c1ccccc1 | 4% | -3% | 11% | 15% | -12% | -10%
CCCCCOc1ccc(Cn2ccnc2)cc1[N+](=O)[O-] | . | -25% | ? | ? | 11µM* | .
COc1ccccc1C1CC(c2cccs2)=Nc2ccccc2S1 (configuration not stated) | -4% | -15% | . | 10µM* | ? | -11%
COc1ccc(S(=O)(=O)N2CCCCC2)cc1NC(=O)CSc1ncccn1 | . | . | ? | 12µM* | 15% | .
CCc1ccccc1NC(=S)NC1CC2CCC(C1)N2Cc1ccco1 (configuration not stated) | i | 7% | -3% | ? | -10% | -10%
COc1ccc2sc(N(CCCN(C)C)C(=O)c3ccc(C(=O)c4ccccc4)cc3)nc2c1 | -25% | . | 13µM* | ? | ? | ?
CCCCNc1nc(=S)[nH]c2cc(OC)c(OC)cc12 | -16% | 2% | . | 17% | -2% | -27%
O=C1C(NS(=O)(=O)c2cccs2)=C(N2CCN(Cc3ccccc3)CC2)C(=O)c2ccccc21 | . | 4% | ? | ? | -15% | .
CN(Cc1ccc2c(c1)OCCO2)C(=O)CN1C(=O)NC2(CCCCC2)C1=O | . | 10% | 8% | 8% | 4% | .
COc1ccc(S(=O)(=O)N2CCCC2C(=O)Nc2nnc(-c3cccnc3)s2)cc1 (configuration not stated) | i | -20% | ? | -11% | 6% | -11%
COc1ccc(-c2nn(-c3ccccc3)cc2/C=C/C(=O)OCC(=O)Nc2ccccc2C#N)cc1 | -4% | 11% | 3% | 2% | ? | 4%
O=C(CNc1cccc(S(=O)(=O)N2CCCC2)c1)Nc1ccc(C(F)(F)F)cc1 | ? | . | 4.1µM* | 1.9µM* | 10µM* | -29%
SMILES | VACV mCherry inh | NS1 function inh | Pf growth 48h | Pf growth 96h | HCV inh | VACV Venus inh
COc1ccccc1C(O)(C(=O)NNc1ccccc1C)c1ccccc1OC | . | 8% | ? | 6.6µM* | 15% | .
O=S(=O)(c1ccc2c(c1)oc1ccccc12)N1CCOCC1 | -14% | -6% | 13µM* | 20% | ? | -15%
Cc1cccc(NC(=S)NC2CCCCC2)n1 | -11% | -6% | 5.2µM* | -17% | -17% | -14%
c1ccc(N2CCN(Cc3ccnc4ccccc34)CC2)cc1 | . | 0% | -17% | -2% | 28µM* | .
Cc1cccc(NC(=S)NC2CC3CCC(C2)N3Cc2ccco2)c1C (configuration not stated) | i | -17% | -15% | ? | 16% | 0%
O=C(NN=Cc1c(F)cccc1F)c1ccccc1NS(=O)(=O)c1cccs1 | i | . | . | . | 10% | 1%
Cc1cc(Nc2nnnn2-c2ccccc2)n(-c2ccc(Cl)cc2)n1 | ? | 5% | 4.7µM* | . | ? | ?
Cc1ccc2c(N)c(C(=O)N(c3ccccc3)c3ccccc3)sc2n1 | . | 10% | 9.3µM* | ? | ? | .
O=C(O)c1ccc(S(=O)(=O)c2ccc3c(c2)C(=O)N(c2ccc(O)cc2)C3=O)cc1 | . | -2% | -3% | 13% | 15% | .
CC(=O)N1CCN(C(=O)c2cccc(S(=O)(=O)N3CCOCC3)c2)CC1 | -10% | . | 28% | 82% | 5% | -12%
C=C1CCC[C@]2(C)C[C@H]3OC(=O)C(CN(C)CC(OC)OC)[C@H]3CC12 (some centres not stated) | 0.89µM* | 7% | 0% | ? | -23% | ?
COc1ccc(CCNC(=O)CN(C)S(=O)(=O)c2cccs2)cc1OC | . | -1% | -2% | ? | 8% | ?
Cc1ccc(NC(=O)CSc2ccc(-c3cccnc3)nn2)cc1 | -7% | 10% | ? | ? | ? | -26%
O=C(O)Cn1c(C(=O)Nc2nc(-c3ccccc3Cl)cs2)cc2ccccc21 | . | . | -14% | ? | . | .
COc1cccc(/C=C2/Sc3ccc(C(=O)NCCN4CCCCCC4)cc3NC2=O)c1 | . | -6% | ? | ? | 5.6µM* | .
CC(C)(C)c1ccc(C(=O)OCC(=O)Nc2sc3c(c2C#N)CCC3)cc1 | -20% | 3% | 7% | ? | 2% | -12%
